{"source": "PubChem BioAssay AID624319", "about": "(Sanford-Burnham Center for Chemical Genomics, 2012)", "note": "The whole screen tested about 1,400 compounds, of which about 210 (15%) were called active. Cut-off read from the data, not from the text of the source: active = inhibition mostly above about 39% (no sharp cut-off); inactive = mostly below about 34%. A selection follows.", "data": [{"target": "Sentrin-specific protease 8 (Homo sapiens) (UniProt Q96LD8)", "sequence (Q96LD8 whole entry, looked up)": "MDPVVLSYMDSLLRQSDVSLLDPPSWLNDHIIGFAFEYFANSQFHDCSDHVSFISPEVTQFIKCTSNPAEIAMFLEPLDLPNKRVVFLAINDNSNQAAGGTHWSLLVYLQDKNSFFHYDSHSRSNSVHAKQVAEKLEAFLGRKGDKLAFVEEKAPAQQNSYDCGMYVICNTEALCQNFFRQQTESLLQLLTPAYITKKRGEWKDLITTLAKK", "experiment": "human SENP8 protease inhibitors, confirmation, biochemical, Nedd8 protein substrate, single concentration (AID 624319)", "details": "purified SENP8, Nedd8-AMC/pro-Nedd8 cleavage fluorescence, 30 min; at 25 µM; active compounds read high", "values": [{"smiles": "Cc1ccc(NS(=O)(=O)c2ccc(N/N=C/c3ccccc3OCC(=O)O)c([N+](=O)[O-])c2)c(C)c1", "inhibition": "29.4% (inactive)"}, {"smiles": "O=C(NC(=S)N1CCCCC1c1cccnc1)c1ccccc1", "note": "(stereo not drawn)", "inhibition": "8.53% (inactive)"}, {"smiles": "CC1(C)C2CCC1(C)C(OC(=O)c1ccc(O)cc1)C2", "note": "(stereo not drawn)", "inhibition": "18.1% (inactive)"}, {"smiles": "CN1CCN(S(=O)(=O)c2ccc(N3CCN(c4ccccc4O)CC3)c([N+](=O)[O-])c2)CC1", "inhibition": "29.3% (inactive)"}, {"smiles": "Oc1ccc(N=Cc2sc3ccccc3c2Cl)cc1", "inhibition": "11.3% (inactive)"}, {"smiles": "CN1C(=O)/C(=C/C=C2\\SCCN2C)OC1=S", "inhibition": "29.4% (inactive)"}, {"smiles": "CCOC(=O)C(CC)Sc1ncnc2c1nnn2-c1ccc(F)cc1", "note": "(stereo not drawn)", "inhibition": "14.5% (inactive)"}, {"smiles": "CC(C)[C@H](NC(=O)N1CC(=O)Nc2ccccc21)C(=O)N[C@@H](Cc1c[nH]c2ccccc12)C(=O)O", "inhibition": "15% (inactive)"}, {"smiles": "Cc1cc(C)nc(N/N=C/c2ccc([N+](=O)[O-])o2)n1", "inhibition": "22.3% (inactive)"}, {"smiles": "COc1ccc(Br)cc1/C=N/Nc1ccc(S(=O)(=O)Nc2ccccc2C(=O)O)cc1[N+](=O)[O-]", "inhibition": "21.5% (inactive)"}, {"smiles": "CCOC(=O)CNC(=O)N1c2ccccc2Sc2ccccc21", "inhibition": "16.6% (inactive)"}, {"smiles": "CCOC(=O)/C(=N\\Nc1ccccc1[N+](=O)[O-])c1csc(Nc2ccccc2)n1", "inhibition": "15% (inactive)"}, {"smiles": "COc1ccc(S(=O)(=O)Nc2ccc3cn[nH]c3c2)cc1[N+](=O)[O-]", "inhibition": "14.1% (inactive)"}, {"smiles": "c1coc(-c2nc3nc4ccccc4n3nc2-c2ccco2)c1", "inhibition": "20.6% (inactive)"}, {"smiles": "CC(C)Cc1nnc(NC(=O)CCC(=O)Nc2ccc3cn[nH]c3c2)s1", "inhibition": "2.31% (inactive)"}, {"smiles": "CC(=O)N1CCN(S(=O)(=O)c2cccc(C(=O)NC3CCC(C)CC3)c2)CC1", "note": "(stereo not drawn)", "inhibition": "3.29% (inactive)"}, {"smiles": "CCC(C)[C@H](NC(=O)N1c2ccccc2NC(=O)[C@@H]1C(C)C)C(=O)N[C@@H](Cc1ccccc1)C(=O)O", "note": "(stereo partly drawn)", "inhibition": "7.29% (inactive)"}, {"smiles": "CCCCNCCS(=O)(=O)NCc1ccccc1", "inhibition": "26.8% (inactive)"}, {"smiles": "Cc1sc2ccccc2c1CNC[C@H]1O[C@@H](n2ccc(=O)[nH]c2=O)[C@H](O)[C@@H]1O", "inhibition": "8.62% (inactive)"}, {"smiles": "CCN1CCC2(CC1)N=C(c1ccc(F)cc1)C(=S)N2C(=O)c1ccc(C)cc1", "inhibition": "54.5% (active)"}, {"smiles": "O=[N+]([O-])c1ccccc1NCc1ccccc1Cl", "inhibition": "20.6% (inactive)"}, {"smiles": "CC(C)CC(=O)N=C1SC2CS(=O)(=O)CC2N1CCc1ccccc1", "note": "(stereo not drawn)", "inhibition": "-0.28% (inactive)"}, {"smiles": "Cc1cc([N+](=O)[O-])c(NC2CCCCC2)c([N+](=O)[O-])c1", "inhibition": "11% (inactive)"}, {"smiles": "CN1CCc2ccccc2C1Cc1ccccc1NC(=O)c1sc2ccccc2c1Cl", "note": "(stereo not drawn)", "inhibition": "0.2% (inactive)"}, {"smiles": "O=C(Nc1ccc(C(=O)O)c(O)c1)c1ccccc1", "inhibition": "0.26% (inactive)"}, {"smiles": "Cc1cccc(OCC(=O)NC(=S)Nc2ccccc2N2CCOCC2)c1", "inhibition": "13% (inactive)"}, {"smiles": "CCCCCCCCCCCCCCCC(=O)OC/C=C(C)/C=C/C=C(C)/C=C/C1=C(C)CCCC1(C)C", "inhibition": "4.1% (inactive)"}, {"smiles": "Nc1ccc2nc3c(=O)[nH]c(=S)[nH]c3nc2c1", "inhibition": "26.8% (inactive)"}, {"smiles": "CCOCCCn1c(NN)nc2ccccc2c1=O", "inhibition": "0.12% (inactive)"}, {"smiles": "CC1(C)Cc2cccc(OCC(=O)Nc3nccs3)c2O1", "inhibition": "2.41% (inactive)"}, {"smiles": "CCOc1ccc(C(c2c(C)[nH][nH]c2=O)c2c(C)[nH][nH]c2=O)cc1OCC", "inhibition": "2.47% (inactive)"}, {"smiles": "COc1ccc(-c2[nH][nH]c(=O)c2NC(=O)c2ccc([N+](=O)[O-])cc2)cc1", "inhibition": "34.5% (inactive)"}, {"smiles": "Cn1c2ccc(F)cc2c2nnc(NN)nc21", "inhibition": "-8.09% (inactive)"}, {"smiles": "CCN(CC)C(=O)CCC(=O)Nc1ccc(C(=O)OC)cc1", "inhibition": "8% (inactive)"}, {"smiles": "CCOc1cc(NC(=O)c2ccccc2C(=O)O)c(OCC)cc1NC(=O)c1ccccc1F", "inhibition": "-3.99% (inactive)"}, {"smiles": "COC(=O)CCCC1=CC2=CC(=O)C(C)(OC(=O)c3cccs3)C(=O)C2=CN1CC(C)C", "note": "(stereo not drawn)", "inhibition": "52.7% (active)"}, {"smiles": "Cc1ccccc1NCC(=O)N/N=C\\c1ccc([N+](=O)[O-])s1", "inhibition": "31.1% (inactive)"}, {"smiles": "O=C(c1cccc(F)c1)N1CCN(c2ccc([N+](=O)[O-])c3cccnc23)CC1", "inhibition": "16.9% (inactive)"}, {"smiles": "Cc1ccc(C(=O)c2ccc(N3CCN(C)CC3)c([N+](=O)[O-])c2)cc1", "inhibition": "14.5% (inactive)"}, {"smiles": "COc1ccc(-c2nnco2)cc1OC", "inhibition": "14.3% (inactive)"}, {"smiles": "O=C(Nc1cc2c3c(c1)C1CCCC1CN3CC1CCCC21)c1ccc([N+](=O)[O-])cc1", "note": "(stereo not drawn)", "inhibition": "24.6% (inactive)"}, {"smiles": "CCN=C1SC(CC(=O)Nc2ccc(C)cc2)C(=O)N1CC", "note": "(stereo not drawn)", "inhibition": "12.9% (inactive)"}, {"smiles": "CCOc1ccc(NCCC(=O)c2ccc3c(c2)OCO3)cc1", "inhibition": "23.6% (inactive)"}, {"smiles": "O=C(Cc1ccccc1)NC(=S)Nc1ccc(N2CCCCC2)cc1", "inhibition": "11.4% (inactive)"}, {"smiles": "Cc1ccc(C(=O)N/N=C\\c2cc(Br)c(Br)o2)cn1", "inhibition": "6.43% (inactive)"}, {"smiles": "O=c1[nH]n2c(=O)c3c([nH]c2c1N=Nc1ccccc1)CCC3", "inhibition": "25.4% (inactive)"}, {"smiles": "Cc1[nH][nH]c(=O)c1C(c1ccc(-c2ccc(Cl)cc2)o1)c1c(C)[nH][nH]c1=O", "inhibition": "49.8% (active)"}, {"smiles": "CCOC(=O)c1ccc(N2C(=O)CC(N(C)Cc3ccccc3)C2=O)cc1", "note": "(stereo not drawn)", "inhibition": "18.6% (inactive)"}, {"smiles": "CCCC1CCC(=NNC(=S)NCCc2ccccc2)CC1", "note": "(stereo not drawn)", "inhibition": "5.71% (inactive)"}, {"smiles": "O=C(OCC(=O)N1CCN(c2ccccc2)CC1)c1ccc([N+](=O)[O-])s1", "inhibition": "57% (active)"}, {"smiles": "CC/C(=N/Nc1ccccc1)c1cnnc(SC)n1", "inhibition": "16.1% (inactive)"}, {"smiles": "O=[N+]([O-])c1ccc(C=Nc2ccc(Cl)cc2Cl)s1", "inhibition": "14.4% (inactive)"}, {"smiles": "CCOC(=O)C1CCCN(C(=O)c2ccc(C)c(F)c2)CC1", "note": "(stereo not drawn)", "inhibition": "10.1% (inactive)"}, {"smiles": "COc1ccc(C(=O)c2c3ccc([N+](=O)[O-])cc3[n+]([O-])n2CCCN)cc1", "inhibition": "70.5% (active)"}, {"smiles": "O=P(O)(CP(=O)(c1ccccc1)c1ccccc1)c1ccccc1O", "inhibition": "13.6% (inactive)"}, {"smiles": "O=c1[nH]c2ccccc2s1", "inhibition": "1.69% (inactive)"}, {"smiles": "CC1CCN(c2ccc([N+](=O)[O-])c(SCCO)c2)CC1", "inhibition": "19.1% (inactive)"}, {"smiles": "O=C(NCCCN1CCN(c2ccc(F)cc2)CC1)Nc1ccc([N+](=O)[O-])cc1", "inhibition": "31.9% (inactive)"}, {"smiles": "O=[N+]([O-])c1ccc(N2CCSCC2)cc1O", "inhibition": "22.9% (inactive)"}, {"smiles": "O=C1Nc2ccc([N+](=O)[O-])cc2C1=Nc1cccc(CO)c1", "inhibition": "76.8% (active)"}, {"smiles": "CCc1ccccc1NC(=O)[C@@H]1CCC(=O)N1C1OC(=O)c2c1ccc(OC)c2OC", "note": "(stereo partly drawn)", "inhibition": "13.7% (inactive)"}, {"smiles": "O=C(COc1ccccc1)N1CCc2ccccc2C1", "inhibition": "44.4% (active)"}, {"smiles": "CCc1ccc(-c2nnn(Cc3nn[nH]n3)n2)cc1", "inhibition": "10.7% (inactive)"}, {"smiles": "NN=C(NN=Cc1ccccc1)c1ccccc1", "inhibition": "43.8% (active)"}, {"smiles": "CCc1ccccc1NC1c2ccccc2C(=O)N1c1cccnc1", "note": "(stereo not drawn)", "inhibition": "12.2% (inactive)"}, {"smiles": "COc1cc(C(=S)N2CCOCC2)cc(OC)c1OC(=O)c1cc([N+](=O)[O-])cc([N+](=O)[O-])c1", "inhibition": "26.8% (inactive)"}, {"smiles": "COC(=O)C1=C(C(=O)c2ccc(C)cc2)C(c2ccccc2)n2nnnc2N1", "note": "(stereo not drawn)", "inhibition": "18.1% (inactive)"}, {"smiles": "O=C(COC(=O)c1ccc([N+](=O)[O-])o1)NC12CC3CC(CC(C3)C1)C2", "inhibition": "81.4% (active)"}, {"smiles": "Cc1nc(SCC(=O)c2ccccc2)c([N+](=O)[O-])[nH]1", "inhibition": "10.2% (inactive)"}, {"smiles": "CCc1cccc(C)c1NC(=O)COC(=O)CC1CCCC1", "inhibition": "29.1% (inactive)"}, {"smiles": "CN(c1ccc(C(=O)N2CCc3ccccc3C2)cc1)S(C)(=O)=O", "inhibition": "42.8% (active)"}, {"smiles": "O=C(c1ccccc1)N1CCN(c2ccc([N+](=O)[O-])c(NCc3ccco3)c2)CC1", "inhibition": "14.3% (inactive)"}, {"smiles": "Cc1cc(C)c(/C=C2\\C(=O)Nc3ccccc32)[nH]1", "inhibition": "11.5% (inactive)"}, {"smiles": "Cc1ccc(C(=O)N/C(=C/c2ccc(-c3cccc([N+](=O)[O-])c3)o2)C(=O)NCCCN(C)C)cc1", "inhibition": "17.4% (inactive)"}, {"smiles": "Nn1cnnc1N/N=C/c1cc([N+](=O)[O-])c(Cl)cc1Cl", "inhibition": "16.6% (inactive)"}, {"smiles": "O=C1CC(c2ccccc2)=NN1c1ccc([N+](=O)[O-])cc1", "inhibition": "46.5% (active)"}, {"smiles": "COC(=O)Cn1c2ccc(C)cc2c2nc(C)sc21", "inhibition": "14.2% (inactive)"}, {"smiles": "COc1cccc(N(CC(=O)NCCSc2ccccn2)S(C)(=O)=O)c1", "inhibition": "3.26% (inactive)"}]}]}
